IL-1B inflam inh: blocks inflammasome-driven IL-1 beta release; THP-1 LPS/ATP IL-1B secretion, AlphaLISA, 16 h; stronger effect = lower value; AID 743279; activity change, % at 57.5 µM; 360,000 tested, 4.7% active; in the data active = activity change below about -50%; inconclusive = mostly about -30% to -49%
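Secreted IL-1B measured by AlphaLISA bead assay after 16 h compound exposure of THP-1 cells; compounds (final up to 57.5 uM) added 1 h before LPS (250 ng/mL) and ATP (1.25 mM) stimulation; lower signal means less secretion.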
HT1080 IDH1KD tx: toxicity to HT-1080 IDH1 knockdown cells (counter line); HT-1080 IDH1 knockdown viability, ATP luminescence, 48 h; 360,000 tested, 2% active; Potency, µM (top dose mostly 46.1 µM), without a hit: top-dose activity, negative = toxicity, most hits filed as cytotoxic; AID 686971;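 also: potency is read from the fitted curve at half-maximal effect; 0% = DMSO wells and -100% = cell-free medium wells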
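Viability of IDH1-knockdown HT-1080 fibrosarcoma cells was assessed by CellTiter-Glo after 48 h at 37 °C with titrated compound; concentration-effect curves were classified by fit quality and response size.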
DT40 TDP1 no CPT: qHTS for Inhibitors of human tyrosyl-DNA phosphodiesterase 1 (TDP1): qHTS in cells in absence of CPT; DT40 Tdp1-/- hTDP1 cells, no CPT, ATP luminescence, 48 h; Potency, µM (highest dose often 46.2 µM), for the others: at the highest dose activity change, negative = growth inhibition, hits mostly inhibitors; 420,000 tested, 15% active; also: potency is read from the fitted curve at half-maximal effect; nearly all actives have a fitted effect of over 55% in size
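Seeded 400 DT40-hTDP1 cells/well (vehicle DMSO, no 20 nM CPT); pinned compounds; ≥48 hr at 37 °C; CellTiter-Glo luminescence as viability measure.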
HT1080NT lethal: kills 2HG-producing HT-1080-NT fibrosarcoma cells. HT-1080-NT fibrosarcoma viability, CellTiter-Glo ATP luminescence, 48 h. Potency, µM (titrated, usually from 46.1 µM), without a hit: top-dose activity, negative = less viability, hits mostly cytotoxic. 360,000 tested, 1.6% active;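 also: NT is the 2HG producing partner of a matched IDH1 knockdown line; potency is read from the fitted curve at half-maximal effect; 0% = DMSO-treated cells and -100% = media-only wells without cells; nearly all actives have a fitted effect of over 55% in size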
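Luminescent CellTiter-Glo readout after 48 hours of compound exposure at 37 degrees C defined viability of HT-1080-NT cells. Activity was normalized to DMSO wells and cell-free media wells; concentration-response curves were fitted and assigned curve classes.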
ELG1 repair inh: ELG1-dependent DNA repair inhibition; HEK293T ELG1-luciferase reporter, luminescence, 16 h; DNA damage induced by 5-fluorouridine; Potency, µM (doses to about 46.1 µM), for inactives: top-dose activity change, negative = inhibition, actives largely listed as inhibitors; 330,000 tested, 2.3% active; AID 504467; also: potency is read from the fitted curve at half-maximal effect; nearly all actives have a fitted effect of over 55% in size
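In this reporter screen, reduction of luminescence relative to DMSO vehicle indicated activity. Compounds and 5-fluorouridine were added together to 2,000 cells per well, incubated for 16 hr at 37 °C, then developed with ONE-Glo.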
TDP1 cell CPT: DT40-hTDP1 cell growth loss with CPT | AID 686979 | chicken DT40 Tdp1-/-;hTDP1 cells + 20 nM CPT, ATP luminescence, 48 h | Potency, µM (series often up to 46.2 µM), for the others: top-dose activity change, negative = growth inhibition, hits mostly inhibitors | 420,000 tested, 12% active; also: potency is read from the fitted curve at half-maximal effect; nearly all actives have a fitted effect of over 55% in size
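Cell growth measured by CellTiter-Glo luminescence after a minimum 48 h, 37 C compound exposure with 20 nM CPT in Tdp1-knockout DT40 cells stably expressing hTDP1, seeded 400/well; qHTS titration format.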
Starred values were filed as active, the others as inactive; i = inactive; ? = inconclusive; / = not tested or not shown; [ ] = dose if it differs, or a comment. A selection: hits, their analogues and other compounds. The true share with any hit is near 19%. Unless noted, calls follow the shape of the dose curve; as a rule, active = well fitted curve in the direction sought with a large enough effect; inconclusive = small, poorly fitted or top-dose-only effect, or another doubt; inactive = no such curve, though single readings can be large; an effect the other way counts as inactive or inconclusive. Unless noted, % is scaled to controls: 0 for no effect and ±100 for the full control effect.

SMILES	IL-1B inflam inh	HT1080 IDH1KD tx	DT40 TDP1 no CPT	HT1080NT lethal	ELG1 repair inh	TDP1 cell CPT
COc1ccccc1NC(=O)c1cc2cc(Br)ccc2cc1O	?	?	3.7µM*	?	-17%	6.5µM*
CC1Cc2ccccc2N1C(=O)CCn1c(=O)sc2ccccc21 (stereo not drawn)	-11	-6%	16µM*	14%	18%	?
O=C1NC(NS(=O)(=O)c2ccccc2)(C(F)(F)F)C(=O)N1c1cccc(Cl)c1 (stereo not drawn)	-4	17%	-25%	-4%	-1%	22%
Cc1cc(=O)n2nc(N3CCC(C(=O)Nc4ccc(Br)cc4F)CC3)sc2n1	/	/	3%	/	/	?
O=C(NCc1ccc2c(c1)OCO2)C1CC(=O)N(c2ccc(Cl)cc2)C1 (stereo not drawn)	19	0%	-13%	2%	-5%	10%
O=C(N/N=C/c1ccc(Cl)cc1)c1sccc1OCc1ccc(F)cc1	78	1.3µM*	1.3µM*	2.6µM*	?	1.2µM*
CCNC(=O)C1(C)CCN(C(=O)c2ccc3c(c2)OCO3)C1 (stereo not drawn)	0	11%	2%	29%	/	19%
CC(C)[C@H](NC(=O)c1ccco1)C(=O)OCC(=O)c1ccc(Br)s1	10	3%	3%	-3%	-1%	-5%
C=CCN1C(c2ccccc2)=CS/C1=C(\C#N)c1nnc2n1CCCCC2	-17	-5%	?	5%	11µM*	?
Cc1cc(C)c(S(=O)(=O)N2CCCC(C(=O)NC3CCCC3)C2)c(C)c1 (stereo not drawn)	8	-13%	21µM*	-16%	-8%	?
COc1cc(NC(=O)c2cc3ccccc3cc2O)c(OC)cc1Cl	?	?	10µM*	?	?	15µM*
O=C(Nc1ccccc1)Nc1ccc(Br)cc1F	?	-1%	21µM*	7%	?	15µM*
O=C(NCCCNc1ccc(C(F)(F)F)cc1[N+](=O)[O-])c1ccc(F)cc1	0	-2%	23µM*	2%	-3%	16µM*
CN(C)c1ccc(/C=C/c2ccnc3ccccc23)c(N)c1	/	/	0.63µM*	/	/	0.63µM*
CC(C(=O)NCC1CCCCC1)N(C)Cc1ccc(Cl)cc1 (stereo not drawn)	-23	-16%	18µM*	-17%	-23%	?
C[C@@](N)(C(=O)O)c1ccc(S(=O)(=O)O)cc1	/	/	3%	/	/	4%
COc1cccc(CNc2nc3ccccc3n2C(C)C)c1O	?	-7%	?	-12%	-13%	21µM*
O=C(Nc1ccc(C(=O)N2CCCCC2)cc1)C1=CSCCO1	-7	?	?	-14%	?	-23%
COC(=O)C1C2C=CC3(CN(CCc4ccccc4)C(=O)C13)O2 (stereo not drawn)	21	-4%	-11%	-6%	1%	-6%
COc1ccc(S(=O)(=O)Nc2ccc(O)c3ccccc23)cc1	13	-21%	4.6µM*	-1%	9.2µM*	3.3µM*
COc1ccc(CCC2(C)OCC(CCCCO)O2)cc1 (stereo not drawn)	0	22%	-8%	1%	/	5%
COC1=CC(=NCl)C=CC1=NCl	44	22%	16µM*	24%	/	21µM*
CCCCCC(=O)Nc1ccc(S(=O)(=O)NC2=NCCCCC2)cc1	1	2%	13%	5%	-1%	-23%
CC(C)CN1CC2(CCN(S(=O)(=O)c3ccccc3)CC2)C1	/	/	-3%	/	/	1%
Cc1ccc(CNC(=O)Cn2c3ncccc3c(=O)n2-c2ccccc2)cc1	/	/	-22%	/	/	?
SMILES	IL-1B inflam inh	HT1080 IDH1KD tx	DT40 TDP1 no CPT	HT1080NT lethal	ELG1 repair inh	TDP1 cell CPT
CC(=O)c1ccc(NC(=O)COc2ccccc2-c2nc(-c3cccc(C)c3)no2)cc1	/	/	-19%	/	/	-3%
CC1CN(C(=O)/C=C/c2ccc([N+](=O)[O-])s2)CC(C)O1 (stereo not drawn)	-23	?	15µM*	?	?	?
Cc1cc(C)cc(NC(=O)N2CCC(N3CCCCC3)CC2)c1	/	/	-10%	/	/	-6%
Cc1ccc(S(=O)(=O)NCC2CCC(C(=O)NCCc3ccc(Cl)cc3)CC2)cc1 (stereo not drawn)	/	/	1%	/	/	-5%
Cc1ccc(CNC(=O)CCNC(=O)N2CCn3c2nc2ccccc23)cc1	0	10%	?	11%	-12%	-22%
Cc1ccc(-c2n[nH]c(=S)n2/N=C/c2c(C)nn(-c3ccccc3)c2C)cc1	3	-1%	16µM*	-4%	-22%	?
Cc1ccc(CN2C(=O)c3oc4ccc(C)cc4c(=O)c3C2c2ccc(O)cc2)cc1 (stereo not drawn)	/	/	?	/	/	16µM*
Cc1cc(C(=O)N2CCN(S(=O)(=O)c3ccccc3)CC2)c(C)o1	-2	-7%	?	-2%	14%	23µM*
COc1ccc(NC(=O)C(c2ccc(C#N)cc2)n2c(=O)c(-c3cc4ccccc4[nH]3)nc3ccccc32)cc1 (stereo not drawn)	12	?	15µM*	-29%	/	21µM*
CCCCC(c1nnnn1CC1CCCO1)N1CCN(Cc2ccccc2)CC1 (stereo not drawn)	-24	-1%	-12%	-12%	-11%	-14%
CC(C)NC(=O)CSc1nc(Cc2ccccc2)nc2ccccc12	-70*	-14%	?	0%	-6%	?
O=C(C1CCC(CNS(=O)(=O)c2ccc(Br)s2)CC1)N1CCN(c2ccccc2Cl)CC1 (stereo not drawn)	/	/	8.2µM*	/	/	9.2µM*
CCCn1c(NC(=O)C2CCN(C(=O)c3ccccc3C)CC2)nc2ccccc21	-27	-13%	?	-2%	-22%	16µM*

Screens deposited in PubChem BioAssay by National Center for Advancing Translational Sciences (NCATS).
